Experimental data reported in PubChem BioAssay (Tox21).
Where “and” joins values, the source holds several entries; their conditions need not be identical. Equal values may be shown once. Results filed as inconclusive are left out. More than one record can exist for a structure, and the calls need not agree. Calls of active or inactive are those of the source. Calls come from the whole dose curve; as a rule, active = well fitted curve in the direction sought with a large enough effect in the repeat runs; inconclusive = weak or mixed curves; inactive = no such curve, though single readings can be large; an effect the other way counts as inactive or inconclusive.

Columns and labels:
[1] = A CellTox Green Cytotoxicity Assay to monitor cytotoxicity in HEK293 cells - 40 hour (AID 1224871); note: nearly all actives have a fitted effect of over 45% in size
Procedure, shortened: (§1)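 Fluorescence from a DNA-binding dye excluded by viable cells was measured repeatedly in the same HEK293 wells (600 cells/well) during continuous compound exposure at 37 C. Each assay gives one read point: 0, 8, 16, 24, 32 or 40 h.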

[2] = qHTS RealTime-Glo MT Cell Viability Assay in HEK293 cells - 16 hour (AID 1224872); note: top concentration of the series differs between compounds; nearly all actives have a fitted effect of over 50% in size
Procedure, shortened: (§2)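 Viability tracked continuously by luminescence as live cells reduce a prosubstrate for NanoLuc; HEK293 cells preincubated 5 h, compound-treated at 37 C, and read at 0, 8, 16, 24, 32 and 40 h.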

[3] = qHTS RealTime-Glo MT Cell Viability Assay in HepG2 cells - 8 hour (AID 1224873); note: nearly all actives have a fitted effect of over 55% in size
Procedure, shortened: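 HepG2 cells mixed with RealTime-Glo MT reagents (NanoLuc plus cell-permeant prosubstrate) were seeded at 600 cells/well, incubated 5 h at 37 C/5% CO2, then pinned with compounds in DMSO; nonlytic luminescence tracked viability during 40 h treatment.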

[4] = qHTS RealTime-Glo MT Cell Viability Assay in HEK293 cells - 40 hour (AID 1224874); settings: RealTime-Glo luminescence; max response: stronger effect = lower value; note: nearly all actives have a fitted effect of over 50% in size; note: potency is the fitted concentration of half-maximal effect
Procedure, shortened: (§3)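 Luminescence, which tracks viable cell number through reduction of the prosubstrate to a NanoLuc substrate, was read over continuous 37 C culture. Cells (600/well) were premixed with reagent and rested 5 h before 23 nL of compound in DMSO was pinned.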

[5] = A CellTox Green Cytotoxicity Assay to monitor cytotoxicity in HEK293 cells - 24 hour (AID 1224875); note: series mostly up to about 77 µM; nearly all actives have a fitted effect of over 45% in size
Procedure, shortened: as §1

[6] = A CellTox Green Cytotoxicity Assay to monitor cytotoxicity in HepG2 cells - 16 hour (AID 1224876); note: nearly all actives have a fitted effect of over 45% in size
Procedure, shortened: (§4)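 Real-time cytotoxicity: fluorescence of a cell-impermeant cyanine dye binding DNA of dead HepG2 cells, measured repeatedly (0–40 h) during compound exposure at 37 C. Cells seeded 600/well with reagent, dosed after 5 h.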

[7] = qHTS RealTime-Glo MT Cell Viability Assay in HepG2 cells - 32 hour (AID 1224877); note: nearly all actives have a fitted effect of over 55% in size
Procedure, shortened: (§5)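 Viability was tracked continuously by NanoLuc luminescence from prosubstrate reduced by living HepG2 cells, at successive time points over 40 h of compound exposure. Cells with reagent were preincubated 5 h at 37 °C before compound addition.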

[8] = A CellTox Green Cytotoxicity Assay to monitor cytotoxicity in HepG2 cells - 24 hour (AID 1224878); note: nearly all actives have a fitted effect of over 45% in size; note: potency is the fitted concentration of half-maximal effect
Procedure, shortened: as §4

[9] = A CellTox Green Cytotoxicity Assay to monitor cytotoxicity in HepG2 cells - 40 hour (AID 1224879); note: nearly all actives have a fitted effect of over 40% in size; note: potency is the fitted concentration of half-maximal effect
Procedure, shortened: as §4

[10] = qHTS RealTime-Glo MT Cell Viability Assay in HEK293 cells - 0 hour (AID 1224880)
Procedure, shortened: as §3

[11] = A CellTox Green Cytotoxicity Assay to monitor cytotoxicity in HEK293 cells - 32 hour (AID 1224881); note: nearly all actives have a fitted effect of over 40% in size
Procedure, shortened: as §1

[12] = A CellTox Green Cytotoxicity Assay to monitor cytotoxicity in HepG2 cells - 0 hour (AID 1224882); note: nearly all actives have a fitted effect of over 35% in size
Procedure, shortened: as §4

[13] = A CellTox Green Cytotoxicity Assay to monitor cytotoxicity in HepG2 cells - 32 hour (AID 1224883); note: nearly all actives have a fitted effect of over 50% in size; note: potency is the fitted concentration of half-maximal effect
Procedure, shortened: as §4

[14] = A CellTox Green Cytotoxicity Assay to monitor cytotoxicity in HEK293 cells - 8 hour (AID 1224884); note: nearly all actives have a fitted effect of over 35% in size
Procedure, shortened: as §1

[15] = qHTS RealTime-Glo MT Cell Viability Assay in HepG2 cells - 16 hour (AID 1224885); note: nearly all actives have a fitted effect of over 50% in size
Procedure, shortened: as §5

[16] = qHTS RealTime-Glo MT Cell Viability Assay in HEK293 cells - 24 hour (AID 1224886)
Procedure, shortened: as §2

[17] = qHTS RealTime-Glo MT Cell Viability Assay in HEK293 cells - 8 hour (AID 1224887)
Procedure, shortened: as §3

[18] = A CellTox Green Cytotoxicity Assay to monitor cytotoxicity in HEK293 cells - 16 hour (AID 1224888); note: nearly all actives have a fitted effect of over 35% in size
Procedure, shortened: as §1

[19] = qHTS RealTime-Glo MT Cell Viability Assay in HepG2 cells - 0 hour (AID 1224889); note: nearly all actives have a fitted effect of over 50% in size
Procedure, shortened: as §5

[20] = A CellTox Green Cytotoxicity Assay to monitor cytotoxicity in HepG2 cells - 8 hour (AID 1224890); note: nearly all actives have a fitted effect of over 45% in size
Procedure, shortened: as §4
% is set by controls: 0 for no effect and ±100 for the full control effect.

COCN(COC)c1nc(N(COC)COC)nc(N(COC)COC)n1
inactive: Potency [1] | Potency [2] | Potency [3] | max response [4] -2.02% and -0.0674% | Potency [5] | Potency [6] | Potency [7] | Potency [8] | Potency [9] | Potency [10] | Potency [11] | Potency [12] | Potency [13] | Potency [14] | Potency [15] | Potency [16] | Potency [17] | Potency [18] | Potency [19] | Potency [20]

Nc1nc(N)c2nc(-c3ccccc3)c(N)nc2n1
54.9 µM (active) and inactive: Potency [8]
active: Potency [4] 24.8 µM and 19.5 µM | Potency [9] 49.5 µM and 49 µM | Potency [13] 49.5 µM and 49 µM
inactive: Potency [1] | Potency [2] | Potency [3] | max response [4] -27.6% | Potency [5] | Potency [6] | Potency [7] | Potency [10] | Potency [11] | Potency [12] | Potency [14] | Potency [15] | Potency [16] | Potency [17] | Potency [18] | Potency [19] | Potency [20]

Cc1ccc(C(C)C)cc1
inactive: Potency [1] | Potency [2] | Potency [3] | max response [4] 2.75% and 28.4% | Potency [5] | Potency [6] | Potency [7] | Potency [8] | Potency [9] | Potency [10] | Potency [11] | Potency [12] | Potency [13] | Potency [14] | Potency [15] | Potency [16] | Potency [17] | Potency [18] | Potency [19] | Potency [20]

C=C(C)CC(C)(C)C
inactive: Potency [1] | Potency [2] | Potency [3] | max response [4] 7.8% and -7.58% | Potency [5] | Potency [6] | Potency [7] | Potency [8] | Potency [9] | Potency [10] | Potency [11] | Potency [12] | Potency [13] | Potency [14] | Potency [15] | Potency [16] | Potency [17] | Potency [18] | Potency [19] | Potency [20]

CC/C(C)=N/O
inactive: Potency [1] | Potency [2] | Potency [3] | max response [4] 0.953% and 3.11% | Potency [5] | Potency [6] | Potency [7] | Potency [8] | Potency [9] | Potency [10] | Potency [11] | Potency [12] | Potency [13] | Potency [14] | Potency [15] | Potency [16] | Potency [17] | Potency [18] | Potency [19] | Potency [20]

CCCCCCC(=O)O
inactive: Potency [1] | Potency [2] | Potency [3] | max response [4] 0.822% and 2.88% | Potency [5] | Potency [6] | Potency [7] | Potency [8] | Potency [9] | Potency [10] | Potency [11] | Potency [12] | Potency [13] | Potency [14] | Potency [15] | Potency [16] | Potency [17] | Potency [18] | Potency [19] | Potency [20]

CCCCCCCCCCCCCC(=O)O
inactive: Potency [1] | Potency [2] | Potency [3] | max response [4] -22.5% and -9.69% | Potency [5] | Potency [6] | Potency [7] | Potency [8] | Potency [9] | Potency [10] | Potency [11] | Potency [12] | Potency [13] | Potency [14] | Potency [15] | Potency [16] | Potency [17] | Potency [18] | Potency [19] | Potency [20]

CN1Cc2c(N)cccc2C(c2ccccc2)C1 (stereo unspecified)
inactive: Potency [1] | Potency [2] | Potency [3] | max response [4] -23.8% and -3.82% | Potency [5] | Potency [6] | Potency [7] | Potency [8] | Potency [9] | Potency [10] | Potency [11] | Potency [12] | Potency [13] | Potency [14] | Potency [15] | Potency [16] | Potency [17] | Potency [18] | Potency [19] | Potency [20]

Cc1ccc(Cl)cc1
inactive: Potency [1] | Potency [2] | Potency [3] | max response [4] 3.18% and 19.9% | Potency [5] | Potency [6] | Potency [7] | Potency [8] | Potency [9] | Potency [10] | Potency [11] | Potency [12] | Potency [13] | Potency [14] | Potency [15] | Potency [16] | Potency [17] | Potency [18] | Potency [19] | Potency [20]

CC1(C)C(=O)N(Cl)C(=O)N1Cl
inactive: Potency [1] | Potency [2] | Potency [3] | max response [4] 1.41% and 7.94% | Potency [5] | Potency [6] | Potency [7] | Potency [8] | Potency [9] | Potency [10] | Potency [11] | Potency [12] | Potency [13] | Potency [14] | Potency [15] | Potency [16] | Potency [17] | Potency [18] | Potency [19] | Potency [20]

O=[N+]([O-])c1cc(C(F)(F)F)ccc1Cl
inactive: Potency [1] | Potency [2] | Potency [3] | max response [4] -1.22% and -0.472% | Potency [5] | Potency [6] | Potency [7] | Potency [8] | Potency [9] | Potency [10] | Potency [11] | Potency [12] | Potency [13] | Potency [14] | Potency [15] | Potency [16] | Potency [17] | Potency [18] | Potency [19] | Potency [20]

C=C(CC(=O)O)C(=O)O
inactive: Potency [1] | Potency [2] | Potency [3] | max response [4] 2.09% and -0.881% | Potency [5] | Potency [6] | Potency [7] | Potency [8] | Potency [9] | Potency [10] | Potency [11] | Potency [12] | Potency [13] | Potency [14] | Potency [15] | Potency [16] | Potency [17] | Potency [18] | Potency [19] | Potency [20]
